biological target: AMP-activated protein kinase, AMPK (Homo sapiens) (UniProt P54646+O43741+P54619+Q9UGJ0+Q9Y478+Q13131+Q9UGI9); experiment: AMP-dependent Kinase enzyme assay. An in vitro enzyme assay that detects ADP turnover that is directly proportional to AMPK activity. This uses naive AMPK that is activated during the assay with MK-8722; format: functional; design: scale not given: direction of the effect not stated beside the values; conditions: 30 µM

SMILES	Percent Effect
Cc1nc(CN2CCN(S(=O)(=O)N3CCCCC3)CC2)oc1C	-4.45%
CN(CCC#N)C(=O)Cn1cnc2c(Br)cccc2c1=O	2.35%
CC(C)Cc1nc(C[S+]([O-])CC(=O)NCc2ccccc2)no1 (centres undefined)	0.747%
CN1CCC(N(Cc2ccncc2)C(=O)COCC2CCCCO2)CC1 (centres undefined)	1.82%
CCCN(CC(=O)NC)C(=O)c1ccc(-c2nc(C)cs2)cc1	1.67%
FC(F)(F)c1cccc(OC2CCN(Cc3ccccn3)CC2)c1	2.09%
CCCn1cc(NC(=O)c2cccc(CN3CC=CC3)c2)nn1	3.97%
Cc1nc(C)c(C(=O)N2C[C@@H](C(=O)O)[C@H](C3CC3)C2)s1	7.29%
CC(C)N(C)C(=O)C1CCN(Cc2cnc3ccccn23)CC1	-1.05%
NC(=O)COc1ccc(CN2CCC(O)(CN3CCCCC3)C2)cc1Cl (centres undefined)	2.63%
Cc1ccnc(NC(=O)c2ccc(Br)o2)c1	5.24%
CN(C)CCNC(=O)CCC1CCN(C(=O)c2ccc(Cl)cc2O)CC1	9.06%
CN(C)c1ccccc1C(=O)N1CCCC(c2ccc(C(=O)O)cc2)C1 (centres undefined)	-3.47%
O=C(c1cnn2ccccc12)N1CCCC(OCc2ccccn2)C1 (centres undefined)	14.8%
O=C(c1cnn[nH]1)N(Cc1ccncc1)CC1CCCO1 (centres undefined)	-5.18%
COc1ccc(CC(C)Nc2cccc(SC)c2)cc1 (centres undefined)	-5.64%
COCCNc1nc(C)nc2c1CCN(C[C@H]1CC[C@@H](N)CC1)CC2	1.5%
O=C(NC1CC1)c1nc(Cn2c(C(F)F)nc3ccccc32)no1	10.9%
CNS(=O)(=O)c1ccc(CNC(=O)NCc2cc[nH]n2)cc1	2.83%
